From PubChem BioAssay
PLK1 PBD inh = inhibitors of human PLK1 polo-box domain binding. Plk1 PBD binding of FITC phosphopeptide, fluorescence polarization. 360,000 compounds, 2.8% hits. Potency, µM, for inactives: max response, negative = inhibition, actives largely listed as inhibitors. P53350; further: potency means the concentration at half of the fitted maximal effect; series mostly up to about 57 µM; nearly all actives have a fitted effect of over 65% in size
Target sequence (P53350 whole entry, looked up, the tested form may be a part): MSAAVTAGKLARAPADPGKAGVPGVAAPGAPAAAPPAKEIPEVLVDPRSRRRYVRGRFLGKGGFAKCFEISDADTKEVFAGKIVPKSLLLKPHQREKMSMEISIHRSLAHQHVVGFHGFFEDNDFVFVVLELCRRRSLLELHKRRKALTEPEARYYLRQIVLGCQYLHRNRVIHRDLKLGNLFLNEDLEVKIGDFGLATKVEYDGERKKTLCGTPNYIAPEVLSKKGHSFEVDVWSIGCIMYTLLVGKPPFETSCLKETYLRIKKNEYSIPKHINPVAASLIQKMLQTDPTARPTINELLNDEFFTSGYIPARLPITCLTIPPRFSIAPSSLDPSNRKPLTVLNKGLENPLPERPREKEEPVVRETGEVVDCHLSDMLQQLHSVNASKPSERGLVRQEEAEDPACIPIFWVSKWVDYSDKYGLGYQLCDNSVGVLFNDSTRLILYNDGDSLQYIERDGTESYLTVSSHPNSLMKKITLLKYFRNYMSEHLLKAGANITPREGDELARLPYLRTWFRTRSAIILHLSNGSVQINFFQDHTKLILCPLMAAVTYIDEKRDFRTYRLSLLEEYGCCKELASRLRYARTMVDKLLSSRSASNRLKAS
CCT modulator = cytosolic chaperonin activity modulation | AID 651819 | 360,000 compounds, 0.3% hits | purified chaperonin ATPase assay, HTRF ADP detection, 30 min | activity change, % (no concentration beside the values), hits read low; in the data active means activity change below about -30%
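TRiC at 40 or 20 nM final (batch-dependent) in 30 mM Tris pH 7.4, 100 mM KCl, 5 mM MgCl2, 1 mM DTT, with compound at single 76 uM and 10 uM ATP, 30 min at 37 deg C. ADP detected by HTRF Transcreener, 665/615 ratio.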
G9a block = inhibitors of human histone lysine methyltransferase G9a; Q96KQ7; G9a H3K9 monomethylation, AlphaScreen, 2 h; Potency, µM (titrated, usually from 102 µM), inactives show at the top dose activity, negative = inhibition, actives largely listed as inhibitors; 350,000 compounds, 8.8% hits; AID 504332; further: potency means the concentration at half of the fitted maximal effect; nearly all actives have a fitted effect of over 75% in size
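Quantitative HTS format: methyltransferase activity on a biotin-tagged H3K9 peptide is measured by AlphaScreen, using a rabbit anti-monomethyl-H3K9 antibody with streptavidin donor and anti-IgG acceptor beads. Final levels are 20 nM enzyme, 500 nM peptide, 20 uM SAM; 2 h RT.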
MmCpn inh = M. maripaludis TRiC chaperonin inhibition | Potency, µM (series often up to 76.9 µM), inactives show at the top dose activity, negative = inhibition, hits mostly inhibitors | 330,000 compounds, 0.031% hits | purified Mm-Cpn ATPase, ADP Transcreener TR-FRET; further: potency means the concentration at half of the fitted maximal effect; nearly all actives have a fitted effect of over 80% in size
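ATPase read-out: TR-FRET ADP immunoassay (anti-ADP Eu cryptate vs ADP-d2), ex 320 nm, em 590/665 nm; signal drops as ADP forms. Enzyme 25 nM, ATP 10 uM, 30 min at 37°C after 10 min compound preincubation.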
VDR inh = vitamin D3 receptor (human) inhibition; P11473; VDR-SRC2-3 peptide fluorescence polarization, 2 h; Potency, µM, without a hit: max response, negative = inhibition, most hits filed as inhibitors; 400,000 compounds, 0.93% hits; AID 504847; further: potency means the concentration at half of the fitted maximal effect
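FP read-out; VDR + SRC2-3 coactivator peptide; 23 nl compound by pintool; 2 h RT incubation; reagents held at 4 deg C, protected from light.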
Sfp inh = blocks B. subtilis Sfp PPTase activity; Biochemical Sfp PPTase activity, qHTS; 310,000 compounds, 3.5% hits; Potency, µM, for inactives: largest response in the series, negative = inhibition, hits mostly inhibitors; Q9F4F7; AID 1490;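 further: the enzyme is Sfp with the accession as filed and its product quenches rhodamine fluorescence; potency means the concentration at half of the fitted maximal effect; 0% = enzyme reaction without inhibitor and -100% = no enzyme wells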
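Reaction rates are the 30-min fluorescence difference (ex 525, em 598 nm) in wells containing 15 nM Sfp, 5 uM rhodamine-CoA and 12.5 uM BHQ-2-YbbR at pH 7.6 with 10 mM MgCl2.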
* hit, by the source's call; ? = inconclusive; / = not tested or not shown; ! = not active in a repeat; [ ] = another dose, or the depositor's remark. In the library only some 10% were active in any assay of this set; here they are far more common. Unless noted, the call rests on the fitted dose curve; in most records, active means well fitted curve in the direction sought with a large enough effect; inconclusive means small, poorly fitted or top-dose-only effect, or another doubt; inactive means no such curve, though single readings can be large; an effect the other way counts as inactive or inconclusive. Unless noted, on the % scale 0 is the no-effect control and ±100 the full control effect.

SMILES | PLK1 PBD inh | CCT modulator | G9a block | MmCpn inh | VDR inh | Sfp inh
COc1cccc(Cn2c(=O)c(CCc3ccccc3)nc3cnc(N4CCN(C)CC4)nc32)c1 | / | / | -5%[0.501 µM] | / | ? | ?
COc1ccc(NC(=S)NNC(=O)C2CC2c2ccc(C)cc2)cc1 (configuration not stated) | -6% | -1 | 45µM* | 3% | 11% | 4%
CNC(=S)NNc1nncc2ccccc12 | -1% | 1 | 2.5µM* | 1% | 2% | 22µM*
Cn1cccc1C(=O)NC(=O)COC(=O)c1cc(S(=O)(=O)N2CCCCC2)ccc1Cl | 21µM* | -8 | -10% | -11% | -11% | 0%
Oc1ccc(N=Nc2ccccc2)cc1 | 5% | -1 | 50µM* | 1% | 0% | 9%
O=C(O)c1nccnc1C(=O)Nc1ccc(S(=O)(=O)N2CCOCC2)cc1 | -13% | -2 | 45µM* | -1% | 29% | 6%
CCc1ccccc1Nc1nn2c(=O)c3ccc(C(=O)NC4CCCCC4)cc3nc2s1 | / | / | 4%[59 µM] | / | 1% | /
O=C(CSc1nnc(NC(=O)c2c(F)cccc2F)s1)NCc1ccco1 | -8% | -2 | 45µM* | 0% | -9% | /
Cc1ccc(CNC(=O)c2c(-c3ccc(Br)cc3)noc2C)o1 | / | / | 30%[59 µM] | / | 12% | /
C[N+]1(CC(O)COCC2COc3ccccc3O2)CCOCC1 (configuration not stated) | -16% | 2 | 35µM* | 0% | -1% | 7%
Cc1ccc(C(=O)CSc2nc(C)cc(=O)[nH]2)cc1 | -10% | 2 | 50µM* | 2% | -6% | 1%
Cn1cc(CCNC(=O)CC2C(=O)NCCN2CC(c2ccccc2)c2ccccc2)cn1 (configuration not stated) | -19% | 0 | 13µM* | 0% | 4% | 4%
Cc1ccc(OCc2cc(=O)n3cc(C)sc3n2)c(C)c1 | / | / | 10%[59 µM] | / | -3% | /
CCOC1(OCC)N=C(N)C2(C#N)C(c3ccc(NC(C)=O)cc3)C12C#N (configuration not stated) | -8% | 1 | 50µM* | -5% | -1% | 19%
CC1(C)CC(=O)C2=C(C1)NC(=S)C(C#N)C21CCCCC1 (configuration not stated) | 11µM* | -2 | 0.5µM* | -1% | ? | 11µM*
Cc1ccccc1NN=Nc1nc2c([nH]1)c(=O)n(C)c(=O)n2C | ? | 0 | 4µM* | 1% | -18% | -15%
O=C(Nc1ccccc1Cl)c1ccc(F)c(S(=O)(=O)NCc2ccc(Cl)c(Cl)c2)c1 | / | / | 3%[59 µM] | / | 14% | /
O=C(NC(=S)Nc1ccc(S(=O)(=O)Nc2ncccn2)cc1)c1ccc(Br)cc1 | 11µM* | 3 | 50µM* | 2% | 0% | ?
CCCCN(C)CCCNC(=O)CC1Oc2ccccc2NC1=O (configuration not stated) | -26% | 0 | ? | 0% | -15% | -11%
CCc1ccc(C2=NNC(=Nc3c(C)n(C)n(-c4ccccc4)c3=O)SC2)cc1 | -14% | 0 | 25µM* | -2% | -7% | -21%
CCc1ccc(Nc2nc(-c3cc4cccc(OC)c4oc3=O)c(CC)s2)cc1 | / | / | -23%[59 µM] | / | 4% | /
CC(C)(C)OC(=O)N1C[C@H](O)C[C@H]1C(=O)OCC(=O)c1ccc([N+](=O)[O-])cc1 | 21µM* | -2 | / | 2% | ? | -4%
Cc1ccc(C(=O)Oc2cc(-c3ccccc3)no2)cc1 | -15% | -1 | 4% | 2% | 3% | 0%
Cc1ccc(-n2c3nc(=O)n(C)c(=O)c-3cc3ccccc32)c(C)c1 | / | / | 1%[59 µM] | / | -7% | /
C[C@@]1(O)CCOC(=O)C1 | / | / | 12%[21.5 µM] | / | -3% | -4%
SMILES | PLK1 PBD inh | CCT modulator | G9a block | MmCpn inh | VDR inh | Sfp inh
CCn1c(CC(=O)Nc2cccc(OC)c2)nnc1SCC(=O)N1CCN(c2ccccc2)CC1 | -5% | -3 | 13µM* | -2% | 13% | 11%
CC(=O)/C(N)=N/Nc1cccc(Cl)c1 | 0% | 1 | 50µM* | -5% | 9% | -11%
CCC/C=C/C(C)O (configuration not stated) | / | / | / | / | 2% | -1%
COc1ccc(OC)c(NC(=O)C2=C(C)C(=O)OC23CCN(C(C)C)CC3)c1 | / | / | -40%[59 µM] | / | 10% | /
COc1ccc(Cl)cc1C(=O)Nc1ccc(NC(C)=O)cc1 | 5% | -1 | 30% | 1% | 5% | 17%
CN1CCC(N(C)S(=O)(=O)c2ccc(NC(=O)COc3ccc(Cl)cc3)cc2)CC1 | 1% | 1 | 16%[12.7 µM] | 0% | 5% | /
COc1cc(/C=N/NC(=O)c2ccccc2O)ccc1OCC(=O)Nc1ccccc1 | ? | -1 | -5%[59 µM] | 1% | -16% | -43%
CCc1cccc(NC(=O)CC2Oc3ccc(C)cc3NC2=O)c1 (configuration not stated) | / | / | -11%[59 µM] | / | -23% | /
CC(=O)Nc1ccc(C(=O)NNC(=O)C2CC2)cc1 | 1% | -1 | / | 1% | -11% | -6%
CC(N)CCCP(=O)(O)O (configuration not stated) | / | / | 8%[59 µM] | / | -3% | -12%
COC(=O)/C=C/C(=O)Nc1ccc(O)c(Cl)c1 | -13% | 2 | 40µM* | 3% | -8% | -19%
CCOC(=O)C1CCCN(C(=O)Cn2nc(C)n3c(cc4c(OC)cccc43)c2=O)C1 (configuration not stated) | 27µM* | -2 | 8% | -3% | -22% | 12%
COc1cc(NC(=O)c2ccc(Cl)cc2)c(OC)cc1NC(=O)CN1CCCCC1 | 30µM* | 1 | 50µM* | -2% | -24% | 8%
Cc1cc(=O)oc2cc(NC(=O)Cc3ccccc3)ccc12 | -8% | -5 | 0% | -1% | 21% | 4%
CC(=O)Nc1ccc(-n2nnnc2SCC(=O)Nc2cccc(NC(=O)c3ccco3)c2)cc1 | -14% | 1 | 25%[59 µM] | -16% | 24% | 50µM*
CC(=O)Nc1ccn(C2OC(C(COC(C)=O)NC(=O)C(CCCCNC(=O)OCc3ccccc3)NC(=O)OC(C)(C)C)C(OC(C)=O)C2OC(C)=O)c(=O)n1 (configuration not stated) | / | / | / | / | -5% | -3%
COc1ccc(OC)c(/C=N/NC(=O)c2cc[n+](CC(=O)c3ccccc3)cc2)c1 | -7% | 2 | 79µM* | -1% | 9% | 3%
CCCCCCCC/C=C\CCCCCCCC(=O)NCCO | -15% | -1 | 4%[59 µM] | -1% | 1% | 13%
CCOc1cccc(OCCCCN2CCCCC2)c1 | -1% | -3 | 8.9µM* | 1% | 4% | ?
Cc1ccc2c(c1)sc1nc(-c3cc4ccccc4oc3=O)cn12 | / | / | ? | / | -17% | /
COc1ccc(NCC(=O)Nc2ccc(Cl)cc2C)c(OC)c1 | -23% | -3 | 1.4µM* | -3% | -5% | -4%
Cc1ccc(C)c(N2C(=O)N(Cc3cc(=O)n4ccccc4n3)c3ccccc3S2(=O)=O)c1 | / | / | 0%[59 µM] | / | 6% | /
